# Assay results as given in PubChem BioAssay AID623888 (Vanderbilt Specialized Chemistry Center, 2012).
# Target: Metabotropic glutamate receptor 3 (Rattus norvegicus) (UniProt P31422)
# Assay: PubChem AID 623888
# Conditions: HEK/GIRK rat mGlu3, thallium flux fluorescence, Schild, at 10 µM; % glutamate max: glutamate max response with compound, stronger effect = lower value; glutamate EC50 fold shift: stronger effect = higher value
# Sequence of Metabotropic glutamate receptor 3 (Rattus norvegicus) (P31422 whole entry, looked up): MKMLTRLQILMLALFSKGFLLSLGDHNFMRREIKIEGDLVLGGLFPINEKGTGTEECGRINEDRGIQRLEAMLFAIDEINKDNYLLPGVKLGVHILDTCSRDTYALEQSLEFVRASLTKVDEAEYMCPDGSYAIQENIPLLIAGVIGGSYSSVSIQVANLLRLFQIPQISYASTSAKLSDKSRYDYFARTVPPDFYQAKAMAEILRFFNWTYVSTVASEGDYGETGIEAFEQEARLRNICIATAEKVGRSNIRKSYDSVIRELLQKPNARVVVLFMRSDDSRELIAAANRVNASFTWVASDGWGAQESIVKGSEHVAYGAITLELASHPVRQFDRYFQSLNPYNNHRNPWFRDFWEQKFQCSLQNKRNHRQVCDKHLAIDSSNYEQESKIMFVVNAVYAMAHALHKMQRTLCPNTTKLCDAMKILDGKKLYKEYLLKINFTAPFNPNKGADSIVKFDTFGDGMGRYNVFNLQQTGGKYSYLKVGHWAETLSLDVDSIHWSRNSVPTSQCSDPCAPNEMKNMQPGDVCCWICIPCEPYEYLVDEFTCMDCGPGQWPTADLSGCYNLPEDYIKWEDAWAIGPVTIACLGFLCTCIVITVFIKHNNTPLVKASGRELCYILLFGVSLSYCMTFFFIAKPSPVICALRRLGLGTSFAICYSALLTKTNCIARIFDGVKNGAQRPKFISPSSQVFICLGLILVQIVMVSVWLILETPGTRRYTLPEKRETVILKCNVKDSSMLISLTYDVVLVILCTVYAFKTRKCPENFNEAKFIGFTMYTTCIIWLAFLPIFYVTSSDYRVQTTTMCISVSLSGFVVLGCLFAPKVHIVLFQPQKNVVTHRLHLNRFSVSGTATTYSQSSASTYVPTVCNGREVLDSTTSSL
smiles,measurement,value
COc1ccc(C#Cc2ccc(C(=O)N3CCC[C@@H](CO)C3)cc2)cc1,% glutamate max,24.5%
same,glutamate EC50 fold shift,8.96
